Laboratory results published in PubChem BioAssay (NCATS).
“And” between values parts separate entries of the source, which are not always exact repeats. Identical values can stand only once. Results filed as inconclusive are left out. The source made the active and inactive calls. Unless noted, calls come from the whole dose curve; as a rule, active = well fitted curve in the direction sought with a large enough effect; inconclusive = small, poorly fitted or top-dose-only effect, or another doubt; inactive = no such curve, though single readings can be large; an effect the other way counts as inactive or inconclusive.

What was measured:
[1] = qHTS for differential inhibitors of proliferation of Plasmodium falciparum line D10 (AID 1877);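 note: potency is the fitted concentration of half-maximal effect; parasites grown with compound for 72 h before DNA staining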
[2] = qHTS for differential inhibitors of proliferation of Plasmodium falciparum line Dd2 (AID 1882); conditions: Potency: Plasmodium falciparum Dd2 proliferation inhibition; note: potency is the fitted concentration of half-maximal effect; nearly all actives have a fitted effect of over 65% in size
Method in brief: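 RBC culture, 0.3% parasitemia / 2.5% Hct final; cpd added by pin tool in DMSO; 72 h, 37 C, 5% CO2; lysis buffer + SYBR Green I, o/n RT dark; FI 485/535; norm. to artemisinin 0.29 uM and DMSO.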

[3] = qHTS for differential inhibitors of proliferation of Plasmodium falciparum line W2 (AID 1883); conditions: Potency: Plasmodium falciparum W2 proliferation inhibition;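 note: potency is the fitted concentration of half-maximal effect; parasites grown with compound for 72 h before lysis and staining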
[4] = qHTS for differential inhibitors of proliferation of Plasmodium falciparum line HB3 (AID 1886); conditions: Potency: Plasmodium falciparum HB3 proliferation inhibition;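 note: potency is the fitted concentration of half-maximal effect; parasites grown with compound for 72 h before SYBR Green readout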
[5] = biological target: ATP-dependent DNA helicase Q1 (Homo sapiens) (UniProt P46063); test: qHTS Validation Assay for Inhibitors of RecQ-Like Dna Helicase 1 (RECQ1) (AID 2353)
Chain of ATP-dependent DNA helicase Q1 (Homo sapiens) (P46063 whole entry, looked up): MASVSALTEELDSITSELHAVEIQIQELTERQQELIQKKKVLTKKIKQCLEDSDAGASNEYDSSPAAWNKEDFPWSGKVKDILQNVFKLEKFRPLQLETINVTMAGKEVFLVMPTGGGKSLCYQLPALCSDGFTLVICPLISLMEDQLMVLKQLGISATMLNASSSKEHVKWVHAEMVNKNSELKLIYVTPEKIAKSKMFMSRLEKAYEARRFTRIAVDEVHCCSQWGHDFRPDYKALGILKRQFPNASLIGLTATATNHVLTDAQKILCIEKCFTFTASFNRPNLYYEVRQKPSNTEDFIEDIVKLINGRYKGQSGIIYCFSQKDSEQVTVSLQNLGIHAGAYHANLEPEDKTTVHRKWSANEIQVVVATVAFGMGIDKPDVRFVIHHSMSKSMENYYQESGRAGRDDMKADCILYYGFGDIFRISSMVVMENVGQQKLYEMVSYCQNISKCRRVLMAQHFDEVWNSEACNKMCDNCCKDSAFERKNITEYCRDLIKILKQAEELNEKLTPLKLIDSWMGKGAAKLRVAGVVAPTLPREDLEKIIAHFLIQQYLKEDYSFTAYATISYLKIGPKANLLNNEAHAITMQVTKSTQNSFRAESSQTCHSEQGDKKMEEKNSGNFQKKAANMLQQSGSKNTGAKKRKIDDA
Method in brief: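 RECQ1T1 50 nM; forked duplex (20 bp + 30-nt ss tails) 200 nM, ATP 2 mM final; pH 8.0, 2 mM MgCl2, 2.5 ug/ml poly(dI-dC); 15 min compound preincubation; discontinuous kinetic read over 2 h at RT.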

[6] = Cytometric Cell-Based qHTS for Inhibitors of the mTORC1 Signaling Pathway in MEF (Tsc2-/-, p53-/-) Cells (AID 2660);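 note: Tsc2 and p53 null MEFs carrying empty vector with compound for 24 h; percent of cells above a phospho-rpS6 to PI ratio cutoff in each well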
Method in brief: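 Immunofluorescence qHTS of rpS6 Ser235/236 phosphorylation: MEFs (Tsc2-/-, p53-/-) treated 24 h, 37 C, in DMEM + 10% FBS. Alexa-488 signal normalized to PI count, referenced to rapamycin (7.5 nM) and DMSO; PI cell number recorded for viability.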

[7] = High Content Imaging Cell-Based qHTS for Inhibitors of the mTORC1 Signaling Pathway in MEF (Tsc2-/-, p53-/-) Cells (AID 2666); conditions: at 38.3 µM (top of the series);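 note: percent of cells scored positive for phospho-rpS6 Ser235/236 immunostaining by imaging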
Method in brief: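 Tsc2-/-, p53-/- MEFs (empty-vector stable) grown in DMEM + 10% FBS were exposed to compounds for 24 hrs at 37 degree Celsius, fixed, and stained with Alexa-488 anti-phospho-rpS6 Ser235/236 plus Hoechst. Imaging gave the percentage of positive cells per well.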

[8] = High Content Imaging Cell-Based qHTS for Inhibitors of the mTORC1 Signaling Pathway in MEF Cells (AID 2667);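 note: Tsc2-/- p53-/- MEFs stably re-expressing wild-type Tsc2 exposed 24 h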
Method in brief: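 Tsc2-/-, p53-/- MEFs stably re-expressing WT Tsc2, grown in DMEM + 10% FBS, were treated with compounds for 24 hrs at 37 degree Celsius, fixed, and stained with Alexa-488 phospho-rpS6 Ser235/236 antibody plus Hoechst; results given as % positive cells.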

[9] = biological target: Ubiquitin carboxyl-terminal hydrolase 2 (Homo sapiens) (UniProt O75604); test: qHTS Validation Assay for Inhibitors of Ubiquitin-specific Protease USP2a Using CHOP2 as the Reporter (AID 463106)
Chain of Ubiquitin carboxyl-terminal hydrolase 2 (Homo sapiens) (O75604 whole entry, looked up): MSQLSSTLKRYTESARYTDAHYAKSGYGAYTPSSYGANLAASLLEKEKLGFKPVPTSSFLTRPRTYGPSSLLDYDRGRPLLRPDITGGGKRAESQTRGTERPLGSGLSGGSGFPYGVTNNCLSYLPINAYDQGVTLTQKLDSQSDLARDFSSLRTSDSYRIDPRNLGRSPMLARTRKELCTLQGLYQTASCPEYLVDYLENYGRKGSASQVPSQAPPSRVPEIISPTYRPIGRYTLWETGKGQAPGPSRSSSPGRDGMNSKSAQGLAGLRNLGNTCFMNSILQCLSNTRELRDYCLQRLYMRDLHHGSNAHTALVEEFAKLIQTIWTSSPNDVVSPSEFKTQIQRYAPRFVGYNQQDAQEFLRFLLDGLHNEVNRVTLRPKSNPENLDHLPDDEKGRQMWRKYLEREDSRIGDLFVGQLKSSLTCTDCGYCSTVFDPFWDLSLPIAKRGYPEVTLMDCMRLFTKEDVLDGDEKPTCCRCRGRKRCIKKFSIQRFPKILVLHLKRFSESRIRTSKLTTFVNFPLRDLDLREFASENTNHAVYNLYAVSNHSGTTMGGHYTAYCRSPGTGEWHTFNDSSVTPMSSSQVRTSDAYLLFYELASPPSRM
Method in brief: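 Readout was coupled fluorescence (Ex 485/Em 531 nm), read 60 min after adding 25 nM final Ub-CHOP2 and 25 nM reporter substrate. Beforehand, 10 nM final USP2 core had 30 min at RT with compound in pH 8.0 buffer. Curves were fitted after normalization to NEM and flagged for artifacts using time-zero reads.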

[10] = biological target: DNA polymerase III PolC-type (Bacillus subtilis (strain 168)) (UniProt P13267); test: qHTS Validation Assay for the Inhibitors of DNA Replication in Gram-Positive Bacteria (AID 485295);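 note: reconstituted holoenzyme with PolC plus beta clamp SSB and primase; PicoGreen fluorescence of double-stranded DNA made on primed circular M13 template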
Method in brief: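 Inhibition of DNA synthesis by the reconstituted PolC holoenzyme, monitored through PicoGreen staining of dsDNA formed from ssM13Gori, dNTPs and NTPs, with compound preincubation and room-temperature reaction.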

[11] = biological target: Tumor susceptibility gene 101 protein (Homo sapiens) (UniProt Q99816); test: qHTS Validation Assay for Iinhibitors of HIV-1 Budding by Blocking the Interaction of PTAP/TSG101 (AID 485342; calls by dose curve)
Chain of Tumor susceptibility gene 101 protein (Homo sapiens) (Q99816 whole entry, looked up, the tested form may be a part): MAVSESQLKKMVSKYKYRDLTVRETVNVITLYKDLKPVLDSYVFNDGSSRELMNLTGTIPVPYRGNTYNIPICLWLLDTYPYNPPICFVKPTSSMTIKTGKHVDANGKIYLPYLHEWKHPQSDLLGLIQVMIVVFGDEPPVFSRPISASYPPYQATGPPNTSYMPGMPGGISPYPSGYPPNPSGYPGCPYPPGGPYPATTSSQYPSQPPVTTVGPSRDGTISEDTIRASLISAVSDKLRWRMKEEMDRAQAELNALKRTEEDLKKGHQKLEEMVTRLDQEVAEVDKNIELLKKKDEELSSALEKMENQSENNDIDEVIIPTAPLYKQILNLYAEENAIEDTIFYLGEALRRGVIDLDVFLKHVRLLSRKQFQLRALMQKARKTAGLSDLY
Method in brief: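 Compound wells held the Tsg101 binding domain (10 uM) and a FITC-conjugated PTAP peptide (50 nM) in buffer at pH 7.5 containing 0.15 M NaCl and 0.01% Tween 20; polarization was recorded after 20 min, r.t.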

[12] = biological target: Beta-2 adrenergic receptor (Homo sapiens) (UniProt P07550); test: qHTS validation assay of beta-arrestin-biased ligands of beta2-adrenergic receptor (AID 485366)
Chain of Beta-2 adrenergic receptor (Homo sapiens) (P07550 whole entry, looked up): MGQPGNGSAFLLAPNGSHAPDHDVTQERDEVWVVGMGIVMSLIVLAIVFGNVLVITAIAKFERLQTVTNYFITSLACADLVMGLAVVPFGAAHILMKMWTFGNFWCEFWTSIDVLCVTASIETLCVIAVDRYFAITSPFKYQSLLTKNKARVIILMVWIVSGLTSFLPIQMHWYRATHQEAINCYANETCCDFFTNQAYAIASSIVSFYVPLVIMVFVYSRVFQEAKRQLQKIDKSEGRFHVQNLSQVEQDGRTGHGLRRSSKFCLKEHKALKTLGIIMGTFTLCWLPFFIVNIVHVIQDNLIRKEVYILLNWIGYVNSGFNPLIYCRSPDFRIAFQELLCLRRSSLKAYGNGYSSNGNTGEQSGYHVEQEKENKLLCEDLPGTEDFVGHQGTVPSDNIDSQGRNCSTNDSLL
Method in brief: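 Agonism was measured as beta-arrestin recruitment to recombinant beta2-AR, releasing tTA to drive luciferase. Cells were exposed for 18 hr at 37 degrees C to a series up to 46 microM. %Activity from corrected luminescence gave concentration-response curves.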

[13] = biological target: ATP-dependent 6-phosphofructokinase (Trypanosoma brucei brucei) (UniProt O15648); test: qHTS Validation Assay to Find Inhibitors of T. brucei phosphofructokinase (AID 485368)
Chain of ATP-dependent 6-phosphofructokinase (Trypanosoma brucei brucei) (O15648 whole entry, looked up): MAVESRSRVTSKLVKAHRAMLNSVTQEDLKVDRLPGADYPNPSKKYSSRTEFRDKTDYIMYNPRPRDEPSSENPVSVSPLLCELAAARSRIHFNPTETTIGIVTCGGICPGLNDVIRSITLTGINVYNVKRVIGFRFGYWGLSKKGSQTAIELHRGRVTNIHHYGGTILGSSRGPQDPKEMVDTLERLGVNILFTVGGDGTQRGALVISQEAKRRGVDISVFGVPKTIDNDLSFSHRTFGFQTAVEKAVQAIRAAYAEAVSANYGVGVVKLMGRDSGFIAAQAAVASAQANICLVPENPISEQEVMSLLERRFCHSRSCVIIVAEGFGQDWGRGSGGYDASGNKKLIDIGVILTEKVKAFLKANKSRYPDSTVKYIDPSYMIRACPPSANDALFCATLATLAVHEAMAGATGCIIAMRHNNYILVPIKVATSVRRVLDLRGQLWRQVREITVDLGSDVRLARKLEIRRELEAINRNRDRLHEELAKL
Method in brief: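 ADP-Glo luminescence, two-step: residual ATP depleted, then ADP converted to ATP for luciferase. Enzyme 1.25 nM, F6P 0.5 mM, ATP 0.1 mM, pH 8.0 TEA buffer, 45 min RT. Curves fitted and classed by quality and efficacy.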

[14] = Quantitative high throughput screen for delayed death inhibitors of the malarial parasite plastid, 96 hour incubation (AID 488745); note: potency is the fitted concentration of half-maximal effect; nearly all actives have a fitted effect of over 70% in size
Method in brief: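 Luciferase-expressing P. falciparum, infected RBCs 2% Hct/0.1% parasitemia (final); 96 h cpd exposure, 37 C, 5% CO2; RPMI 1640 + 0.5% Albumax, bicarbonate, gentamycin. Readout: luminescence loss = growth inhibition.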

[15] = biological target: Thioredoxin reductase 1, cytoplasmic (Rattus norvegicus) (UniProt O89049); test: qHTS Assay for Substrates of Mammalian Selenoprotein Thioredoxin Reductase 1 (TrxR1) (AID 488772);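 note: a drop in NADPH fluorescence below the no-compound background marks a TrxR1 substrate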
Chain of Thioredoxin reductase 1, cytoplasmic (Rattus norvegicus) (O89049 whole entry, looked up): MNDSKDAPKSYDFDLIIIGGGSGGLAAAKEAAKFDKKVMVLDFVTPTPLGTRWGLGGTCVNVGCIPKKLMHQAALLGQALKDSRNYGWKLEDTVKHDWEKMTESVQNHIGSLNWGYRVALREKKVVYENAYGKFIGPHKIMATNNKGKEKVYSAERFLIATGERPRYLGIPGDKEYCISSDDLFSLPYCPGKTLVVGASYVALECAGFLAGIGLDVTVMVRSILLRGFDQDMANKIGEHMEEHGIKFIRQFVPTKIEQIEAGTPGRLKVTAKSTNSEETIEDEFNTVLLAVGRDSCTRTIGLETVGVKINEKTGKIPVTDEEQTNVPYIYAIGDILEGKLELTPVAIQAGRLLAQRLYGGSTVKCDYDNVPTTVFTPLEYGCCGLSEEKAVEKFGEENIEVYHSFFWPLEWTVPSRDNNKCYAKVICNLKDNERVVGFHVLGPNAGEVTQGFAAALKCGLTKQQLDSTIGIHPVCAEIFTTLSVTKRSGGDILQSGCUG
Method in brief: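 In this dual-purpose format, potential substrates are identified from the first fluorescence read after selenite addition, not from the 8-minute delta. Rat enzyme is preincubated with NADPH and then with compound at ~22 deg C.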

[16] = biological target: Thioredoxin reductase 1, cytoplasmic (Rattus norvegicus) (UniProt O89049); test: qHTS Assay for Inhibitors of Mammalian Selenoprotein Thioredoxin Reductase 1 (TrxR1) (AID 488773); conditions: Potency: inhibition;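 note: drop in NADPH fluorescence over an 8 min run after selenite addition; nearly all actives have a fitted effect of over 40% in size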
Method in brief: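 Inhibition is scored from the loss of NADPH fluorescence between first and last reads of an 8-min kinetic run. Selenite (400 uM) was the substrate, added after 15 min compound preincubation at room temperature.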

[17] = biological target: Flap endonuclease 1 (Homo sapiens) (UniProt P39748); test: qHTS Validation Assay for the Inhibitors of Human Flap endonuclease 1 (FEN1) (AID 488816)
Method in brief: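 qHTS format: compounds and 10 nM FEN1 incubated 15 min at room temperature before adding 50 nM substrate. Cleavage followed by reads at 0 and 15 min; normalized data fitted to a four-parameter Hill curve.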

[18] = biological target: M-phase phosphoprotein 8 (Homo sapiens) (UniProt Q99549); test: qHTS Validation Assay for Inhibitors for MPP8 Chromodomain Interactions with Methylated Histone Tails (AID 488949); note: potency is the fitted concentration of half-maximal effect; nearly all actives have a fitted effect of over 55% in size
Chain of M-phase phosphoprotein 8 (Homo sapiens) (Q99549 whole entry, looked up): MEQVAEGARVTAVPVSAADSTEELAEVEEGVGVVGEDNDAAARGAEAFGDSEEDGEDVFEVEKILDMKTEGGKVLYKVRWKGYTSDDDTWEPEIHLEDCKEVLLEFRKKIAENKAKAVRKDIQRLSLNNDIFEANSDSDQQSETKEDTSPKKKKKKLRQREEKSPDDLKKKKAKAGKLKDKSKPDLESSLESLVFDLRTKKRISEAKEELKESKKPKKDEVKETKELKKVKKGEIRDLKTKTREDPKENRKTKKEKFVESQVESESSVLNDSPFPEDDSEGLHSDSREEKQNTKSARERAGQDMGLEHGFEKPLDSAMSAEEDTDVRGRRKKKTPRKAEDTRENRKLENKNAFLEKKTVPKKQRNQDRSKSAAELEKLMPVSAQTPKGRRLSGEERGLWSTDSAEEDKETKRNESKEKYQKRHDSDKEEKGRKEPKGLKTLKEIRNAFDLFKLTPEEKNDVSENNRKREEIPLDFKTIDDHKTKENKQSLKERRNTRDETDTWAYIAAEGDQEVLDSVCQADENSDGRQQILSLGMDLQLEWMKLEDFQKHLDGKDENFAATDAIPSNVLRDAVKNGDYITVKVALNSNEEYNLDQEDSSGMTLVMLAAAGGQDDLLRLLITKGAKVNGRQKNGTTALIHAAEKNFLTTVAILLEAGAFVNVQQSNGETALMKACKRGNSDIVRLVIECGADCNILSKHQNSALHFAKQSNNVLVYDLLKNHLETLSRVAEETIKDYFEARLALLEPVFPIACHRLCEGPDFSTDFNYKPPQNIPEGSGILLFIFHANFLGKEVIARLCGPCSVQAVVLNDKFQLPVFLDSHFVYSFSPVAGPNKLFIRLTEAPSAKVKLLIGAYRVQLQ
Method in brief: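 Chemiluminescent proximity assay: histidine-tag capture via nickel acceptor beads, biotin peptide via streptavidin donor beads. Protein and peptide each at 50 nM, pH 7.4, with 30 min incubations at room temperature for complex formation, compound exposure and bead binding.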

[19] = biological target: Chromobox protein homolog 1 (Homo sapiens) (UniProt P83916); test: qHTS Validation Assay for Inhibitors of HP1-beta Chromodomain Interactions with Methylated Histone Tails (AID 488953); note: potency is the fitted concentration of half-maximal effect; nearly all actives have a fitted effect of over 50% in size
Chain of Chromobox protein homolog 1 (Homo sapiens) (P83916 whole entry, looked up): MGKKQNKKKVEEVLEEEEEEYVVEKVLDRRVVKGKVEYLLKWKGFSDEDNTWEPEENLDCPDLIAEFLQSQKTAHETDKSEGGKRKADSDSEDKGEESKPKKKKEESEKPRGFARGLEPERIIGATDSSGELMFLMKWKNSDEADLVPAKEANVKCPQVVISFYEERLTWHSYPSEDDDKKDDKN
Method in brief: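 AlphaScreen proximity readout: streptavidin donor and Ni-chelate acceptor beads, 10 ug/mL final, 30 min dark, RT. Complex of 50 nM HP1-beta and 50 nM b-H3(1-18)K9me3 formed 30 min, then compound-treated 30 min; PBS pH 7.4/0.01% Tween-20.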

[20] = biological target: Methanococcus maripaludis chaperonin (MmCpn) (UniProt Q6LX38); test: High-Throughput Screening for Modulators of Cytosolic Chaperonin Activity: MmCpn Primary Screen (AID 488978)
Chain of Methanococcus maripaludis chaperonin (MmCpn) (Q6LX38 1-543): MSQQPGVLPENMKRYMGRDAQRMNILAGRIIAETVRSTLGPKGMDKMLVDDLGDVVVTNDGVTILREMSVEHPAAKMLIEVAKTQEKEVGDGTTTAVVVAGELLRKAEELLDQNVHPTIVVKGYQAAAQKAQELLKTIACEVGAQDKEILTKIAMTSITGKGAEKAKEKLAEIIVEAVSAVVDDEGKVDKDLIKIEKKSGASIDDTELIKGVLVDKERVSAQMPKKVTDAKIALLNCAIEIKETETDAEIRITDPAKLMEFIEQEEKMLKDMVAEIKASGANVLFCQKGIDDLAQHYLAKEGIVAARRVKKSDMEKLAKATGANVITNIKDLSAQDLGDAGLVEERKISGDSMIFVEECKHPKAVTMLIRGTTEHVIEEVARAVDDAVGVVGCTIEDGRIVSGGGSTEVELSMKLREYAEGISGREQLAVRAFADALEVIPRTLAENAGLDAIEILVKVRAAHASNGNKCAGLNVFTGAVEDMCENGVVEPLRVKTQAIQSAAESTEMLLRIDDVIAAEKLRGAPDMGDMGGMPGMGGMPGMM
Method in brief: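 HTRF readout (320 nm excitation, 590/665 nm emission) of ADP generated by 50 nM MmCpn hydrolysing 30 uM ATP during 10 min at 37C; compound preincubated 5 min RT.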

Measured: Potency

O=Nc1c(-c2c(O)[nH]c3ccccc23)[nH]c2ccccc12
active: [1] 1.58 µM | [2] 2.24 µM | [3] 398 nM | [4] 501 nM | [14] 1.17 µM | [18] 6.31 µM and 7.52 µM | [19] 3.98 µM
inactive: all other assays above
